We go through four compounds from PubChem BioAssay (EPA / NIEHS).

Holding throughout (details): mRNA level, 48 h; actives raise or lower the signal
Read-out in experiment [1]: Pro-epidermal growth factor (Homo sapiens) (UniProt P01133)
Nature of the experiment: LTEA_HepaRG_EGF: Life Technologies and Expression Analysis (LTEA) Assay for Epidermal growth factor (EGF) using HepaRG (AID 2283489). The method in brief: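 Differentiated human HepaRG cells, plated 48 h then switched to serum-free induction medium, were exposed for 48 h to test chemicals (8-point half-log series, top 100 uM, 0.5% DMSO). EGF mRNA was quantified by qRT-PCR, normalized to ACTB, GAPDH, POLR2A.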

Read-out in experiment [2]: Early growth response protein 1 (EGR1) transcription factor, EGR1 (gene 1958)
Nature of the experiment: LTEA_HepaRG_EGR1: Life Technologies and Expression Analysis (LTEA) Assay for Early growth response protein 1 (EGR1) transcription factor using HepaRG (AID 2283490). The gist of the method:
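HepaRG, 48 h exposure, 8-pt half-log series from 100 uM, 0.5% DMSO vehicle; EGR1 transcript by TaqMan qRT-PCR (Fluidigm array), housekeeping-normalized; bidirectional fit relative to DMSO baseline.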

Read-out in experiment [3]: Ezrin (EZR), EZR (gene 7430)
The experiment in a line: LTEA_HepaRG_EZR: Life Technologies and Expression Analysis (LTEA) Assay for Ezrin (EZR) using HepaRG (AID 2283491). The gist of the method: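 Read-out is EZR transcript level by qRT-PCR, normalized to three housekeeping genes and fitted bidirectionally against the DMSO control. Human HepaRG cells received test chemicals for 48 h at eight half-log concentrations up to 100 uM in 0.5% DMSO.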

Read-out in experiment [4]: Cytochrome P450 3A7 (Homo sapiens) (UniProt P24462)
Nature of the experiment: LTEA_HepaRG_CYP3A7: Life Technologies and Expression Analysis (LTEA) Assay for CYP3A7 using HepaRG (AID 2283492). The gist of the method:
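HepaRG cells plated 48 h, then dosed in serum-free induction medium for 48 h at 8 concentrations (top 100 uM, half-log steps, 0.5% DMSO). CYP3A7 mRNA by qRT-PCR, normalised to ACTB/GAPDH/POLR2A; bidirectional fit versus DMSO.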

Read-out in the next experiment: CYP3A5 (gene 1577)
The experiment in a line: LTEA_HepaRG_CYP3A5: Life Technologies and Expression Analysis (LTEA) Assay for CYP3A5 using HepaRG (AID 2283493). The method in brief:
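qRT-PCR read-out: CYP3A5 transcript in HepaRG lysates, housekeeping-normalized (ACTB/GAPDH/POLR2A), fitted bidirectionally against 0.5% DMSO baseline. Exposure 48 h, eight half-log concentrations up to 100 uM, duplicates.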

Read-out in experiment [5]: Fatty Acid-Binding Protein 1 (FABP1), FABP1 (gene 2168)
The experiment in a line: LTEA_HepaRG_FABP1: Life Technologies and Expression Analysis (LTEA) Assay for Fatty Acid-Binding Protein 1 (FABP1) using HepaRG (AID 2283494). The method in brief:
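qRT-PCR readout of FABP1 transcript (normalized to three housekeeping genes) after 48 h chemical exposure of HepaRG cells; eight concentrations, half-log steps, max 100 uM, 0.5% DMSO vehicle; gain or loss fitted relative to DMSO baseline.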

Read-out in experiment [6]: Cytochrome P450 4A22 (Homo sapiens) (UniProt Q5TCH4)
The experiment in a line: LTEA_HepaRG_CYP4A22: Life Technologies and Expression Analysis (LTEA) Assay for Cytochrome P450 4A22 (CYP4A22) using HepaRG (AID 2283495). The gist of the method:
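qRT-PCR of CYP4A22 mRNA (Fluidigm TaqMan, normalized to three housekeeping genes) after 48 h chemical exposure of HepaRG cells; 8-point half-log series, top 100 uM, 0.5% DMSO vehicle. Bidirectional curve fitting vs DMSO baseline.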

Read-out in experiment [7]: Cytochrome P450 7A1 (Homo sapiens) (UniProt P22680)
Nature of the experiment: LTEA_HepaRG_CYP7A1: Life Technologies and Expression Analysis (LTEA) Assay for Cytochrome P450 7A1 (CYP7A1) using HepaRG (AID 2283496). The gist of the method:
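Using 0.5% DMSO as vehicle and baseline, chemicals were tested in duplicate over an 8-point range from 100 uM on HepaRG cells for 48 h; qRT-PCR signals were normalised to ACTB, GAPDH and POLR2A.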

Read-out in experiment [8]: Glutathione S-Transferase (GSTA2), GSTA2 (gene 2939)
The experiment in a line: LTEA_HepaRG_GSTA2: Life Technologies and Expression Analysis (LTEA) Assay for Glutathione S-Transferase (GSTA2) using HepaRG (AID 2283497). The gist of the method:
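qRT-PCR readout of GSTA2 transcript, normalized to three housekeeping genes, fitted bidirectionally against 0.5% DMSO baseline. Differentiated HepaRG cells received compound for 48 h at 8 concentrations (top 100 uM, half-log steps).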

Read-out in experiment [9]: Glutamate-cysteine ligase catalytic (GCLC), GCLC (gene 2729)
The experiment in a line: LTEA_HepaRG_GCLC: Life Technologies and Expression Analysis (LTEA) Assay for Glutamate-cysteine ligase catalytic (GCLC) using HepaRG (AID 2283498). The method in brief:
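HepaRG, 48 h exposure, 8-pt half-log series from 100 uM, 0.5% DMSO vehicle; TaqMan qRT-PCR for GCLC mRNA, housekeeping-normalized; bidirectional curve fit vs DMSO baseline.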

Read-out in experiment [10]: growth arrest and DNA damage 45 (GADD45G), GADD45G (gene 10912)
The experiment in a line: LTEA_HepaRG_GADD45G: Life Technologies and Expression Analysis (LTEA) Assay for growth arrest and DNA damage 45 (GADD45G) using HepaRG (AID 2283499). The method in brief:
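Differentiated human HepaRG cells in serum-free induction medium were exposed for 48 h to 8 half-log concentrations up to 100 uM in 0.5% DMSO, in duplicate. GADD45G mRNA was measured by TaqMan qRT-PCR, normalised to ACTB, GAPDH and POLR2A, and fitted bidirectionally against DMSO.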

Read-out in experiment [11]: Glutamate-cysteine ligase regulatory (GCLM), GCLM (gene 2730)
The experiment in a line: LTEA_HepaRG_GCLM: Life Technologies and Expression Analysis (LTEA) Assay for Glutamate-cysteine ligase regulatory (GCLM) using HepaRG (AID 2283500). The method in brief:
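HepaRG, 48 h dosing, 100 uM top, half-log x8, 0.5% DMSO vehicle. Readout: GCLM mRNA by TaqMan qRT-PCR, housekeeping-normalized (ACTB/GAPDH/POLR2A). Curves fit bidirectionally vs DMSO baseline.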

Read-out in experiment [12]: Glutathione S-transferase M3 (GSTM3), GSTM3 (gene 2947)
The experiment in a line: LTEA_HepaRG_GSTM3: Life Technologies and Expression Analysis (LTEA) Assay for Glutathione S-transferase M3 (GSTM3) using HepaRG (AID 2283501). The gist of the method:
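Differentiated HepaRG cells in serum-free induction medium were exposed in duplicate for 48 h to 8 half-log concentrations up to 100 uM in 0.5% DMSO. GSTM3 mRNA was measured by TaqMan qRT-PCR, normalized to ACTB/GAPDH/POLR2A, and fitted bidirectionally versus DMSO.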

Read-out in experiment [13]: Heat shock 70 kDa protein 1 (HSPA1A), gene 3303
Nature of the experiment: LTEA_HepaRG_HSPA1A: Life Technologies and Expression Analysis (LTEA) Assay for Heat shock 70 kDa protein 1 (HSPA1A) using HepaRG (AID 2283502). The method in brief:
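HepaRG, 48 h exposure, 8-pt half-log CRC from 100 uM in 0.5% DMSO, duplicates. Readout: TaqMan qRT-PCR of HSPA1A mRNA, housekeeping-normalized (ACTB/GAPDH/POLR2A). Bidirectional fit vs 0.5% DMSO baseline.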

Read-out in experiment [14]: Hypoxia-inducible factor 1-alpha (Homo sapiens) (UniProt Q16665)
The experiment in a line: LTEA_HepaRG_HIF1A: Life Technologies and Expression Analysis (LTEA) Assay for Hypoxia-inducible factor 1 (HIF1A) Trancription factor using HepaRG (AID 2283503). The gist of the method:
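Gain- or loss-of-signal HIF1A mRNA changes are fitted against a DMSO baseline. HepaRG cultures receive eight concentrations, highest 100 uM, for 48 h in serum-free induction medium with 0.5% DMSO.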

Read-out in experiment [15]: 3-Hydroxy-3-Methylglutaryl-CoA Synthase 2 (HMGCS2), HMGCS2 (gene 3158)
Nature of the experiment: LTEA_HepaRG_HMGCS2: Life Technologies and Expression Analysis (LTEA) Assay for 3-Hydroxy-3-Methylglutaryl-CoA Synthase 2 (HMGCS2) using HepaRG (AID 2283504). The gist of the method:
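Differentiated human HepaRG cells were exposed in duplicate for 48 h in serum-free induction medium to eight concentrations (top 100 uM, half-log steps, 0.5% DMSO). HMGCS2 mRNA was quantified by TaqMan qRT-PCR, normalised to ACTB, GAPDH and POLR2A, then fitted bidirectionally against DMSO.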

Read-out in another experiment: HGF (gene 3082)
Nature of the experiment: LTEA_HepaRG_HGF: Life Technologies and Expression Analysis (LTEA) Assay for Hepatocyte Growth Facto (HGF) using HepaRG (AID 2283505). The gist of the method: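 Differentiated human HepaRG cells in serum-free induction medium were exposed in duplicate for 48 h to eight concentrations (top 100 uM, half-log steps, 0.5% DMSO). HGF mRNA was quantified by qRT-PCR, normalized to ACTB, GAPDH and POLR2A.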

Read-out in experiment [16]: Insulin Like Growth Factor 1 (IGF1), IGF1 (gene 3479)
The experiment in a line: LTEA_HepaRG_IGF1: Life Technologies and Expression Analysis (LTEA) Assay for Insulin Like Growth Factor 1 (IGF1) using HepaRG (AID 2283506). The method in brief: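 qRT-PCR readout of IGF1 mRNA, normalized to three housekeeping genes, after 48 h chemical exposure of HepaRG cells. Concentrations: 8-point half-log series, top 100 uM, 0.5% DMSO vehicle. Gain or loss fitted against DMSO baseline.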

Read-out in experiment [17]: Insulin-like growth factor-binding protein 1 (IGFBP1), IGFBP1 (gene 3484)
The experiment in a line: LTEA_HepaRG_IGFBP1: Life Technologies and Expression Analysis (LTEA) Assay for Insulin-like growth factor-binding protein 1 (IGFBP1) using HepaRG (AID 2283508). The gist of the method:
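Differentiated human HepaRG cells in serum-free induction medium were exposed in duplicate for 48 h to eight concentrations, top 100 uM with half-log dilutions, in 0.5% DMSO. Transcript levels came from qRT-PCR normalised to ACTB, GAPDH and POLR2A, fitted bidirectionally against DMSO.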

Read-out in experiment [18]: Interleukin 6 (IL6), IL6 (gene 3569)
Nature of the experiment: LTEA_HepaRG_IL6: Life Technologies and Expression Analysis (LTEA) Assay for Interleukin 6 (IL6) using HepaRG (AID 2283509). The method in brief:
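qRT-PCR read-out of IL6 transcript, normalized to three housekeeping genes, after 48 h chemical exposure of HepaRG cells; 8-point half-log series, top 100 uM, 0.5% DMSO vehicle. Bidirectional curve fitting against DMSO baseline.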

Active and inactive are the calls of the source. Rule for the calls: active = hit-call score of the fitted dose curve at least 0.9, where 1 is the maximum; inactive = score below 0.9.

Hypoxia-inducible factor 1-alpha (Homo sapiens), sequence (Q16665 whole entry, looked up): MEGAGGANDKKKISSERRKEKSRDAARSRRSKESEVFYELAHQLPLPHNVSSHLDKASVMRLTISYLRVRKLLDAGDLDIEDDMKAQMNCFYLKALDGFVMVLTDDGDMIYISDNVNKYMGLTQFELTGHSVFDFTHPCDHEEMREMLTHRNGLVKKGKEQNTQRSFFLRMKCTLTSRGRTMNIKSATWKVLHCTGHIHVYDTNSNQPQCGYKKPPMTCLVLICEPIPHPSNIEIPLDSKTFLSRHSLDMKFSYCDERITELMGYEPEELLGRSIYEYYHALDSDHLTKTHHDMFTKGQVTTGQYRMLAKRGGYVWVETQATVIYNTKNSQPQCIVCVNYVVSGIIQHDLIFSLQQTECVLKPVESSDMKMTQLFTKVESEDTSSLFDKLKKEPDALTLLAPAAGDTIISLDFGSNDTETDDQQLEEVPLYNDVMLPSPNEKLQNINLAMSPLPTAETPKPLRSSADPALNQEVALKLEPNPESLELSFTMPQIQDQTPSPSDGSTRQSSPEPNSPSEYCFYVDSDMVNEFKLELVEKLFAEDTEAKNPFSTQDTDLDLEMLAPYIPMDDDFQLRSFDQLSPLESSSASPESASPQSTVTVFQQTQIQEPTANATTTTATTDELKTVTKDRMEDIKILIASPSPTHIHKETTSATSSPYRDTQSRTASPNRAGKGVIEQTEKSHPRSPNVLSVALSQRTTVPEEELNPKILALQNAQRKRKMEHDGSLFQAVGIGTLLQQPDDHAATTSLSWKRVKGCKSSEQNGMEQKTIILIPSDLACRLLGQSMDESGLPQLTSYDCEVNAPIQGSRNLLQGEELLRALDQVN
Cytochrome P450 3A7 (Homo sapiens), sequence (P24462 whole entry, looked up): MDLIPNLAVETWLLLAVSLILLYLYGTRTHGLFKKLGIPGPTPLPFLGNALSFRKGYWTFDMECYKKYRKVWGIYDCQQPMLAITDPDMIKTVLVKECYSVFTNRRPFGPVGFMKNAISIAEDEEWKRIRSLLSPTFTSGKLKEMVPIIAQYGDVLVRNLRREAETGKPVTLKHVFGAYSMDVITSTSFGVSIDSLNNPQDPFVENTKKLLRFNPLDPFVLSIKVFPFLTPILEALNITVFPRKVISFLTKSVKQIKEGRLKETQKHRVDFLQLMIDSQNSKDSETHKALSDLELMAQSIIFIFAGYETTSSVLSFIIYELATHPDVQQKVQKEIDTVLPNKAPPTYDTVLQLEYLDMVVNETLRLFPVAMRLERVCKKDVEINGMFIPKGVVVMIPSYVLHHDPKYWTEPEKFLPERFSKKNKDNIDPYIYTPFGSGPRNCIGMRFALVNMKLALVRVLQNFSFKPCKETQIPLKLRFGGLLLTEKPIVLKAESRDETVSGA

For the compound `CCC(C)(C)c1ccc(O)c(C(C)(C)CC)c1`, the compound was called inactive (in [1]; in experiment [2]; in experiment [3]; in experiment [4]; in the experiment with CYP3A5 (gene 1577); in [5]). Moreover, the compound was called inactive in experiment [6], in experiment [7], in [8], in experiment [9], in [10] and in [11]. Besides, the result (in experiment [12]; in [13]; in experiment [14]; in experiment [15]; with HGF (gene 3082); in experiment [16]) was inactive. The compound was classed as inactive in experiment [17] and in experiment [18].
Take `Cc1ccccc1N`: the compound was called inactive (in experiment [1]; in [2]; in experiment [3]; in experiment [4]; with CYP3A5 (gene 1577); in [5]). Besides, the compound was called inactive in experiment [6], in experiment [7], in experiment [8], in experiment [9], in experiment [10] and in experiment [11]. Besides, the compound was classed as inactive (in experiment [12]; in experiment [13]; in [14]; in experiment [15]; with HGF (gene 3082); in [16]). Besides, the compound was called inactive in [17] and in [18].
Turning to `O=C(O)C(Cl)(Cl)Cl`, the result (in experiment [1]; in [2]; in experiment [3]; in [4]; in the experiment with CYP3A5 (gene 1577); in [5]) was inactive. In addition, the result in [6], in experiment [7], in experiment [8], in experiment [9], in experiment [10] and in experiment [11] was inactive. The outcome (in experiment [12]; in [13]; in experiment [14]; in experiment [15]; in the experiment with HGF (gene 3082); in experiment [16]) was inactive. The compound was called inactive in [17] and in experiment [18].
By AC50 is commonly meant the concentration at which the activity in the assay is half-maximal. Turning to `CCOP(=S)(OCC)SCSP(=S)(OCC)OCC`, the compound was classed as inactive in experiment [1], in experiment [2], in [3], in [8], in [11] and in experiment [12]. For the same compound, the call (in experiment [13]; in [14]; with HGF (gene 3082); in experiment [17]; in [18]) was inactive. Besides, the concentration at half-maximal activity (AC50) was 50000 nM (active) in experiment [4]; 236 nM (active) in the experiment with CYP3A5 (gene 1577); 12100 nM (active) in [5]; 74.2 nM (active) in experiment [6]; 9920 nM (active) in experiment [7]; 66.3 nM (active) in experiment [9]. In addition, the AC50 in [10] was 1490 nM (active); in experiment [15], 9920 nM (active); in experiment [16] it was 90.3 nM (active).
